# Laboratory results published in PubChem BioAssay (Tox21).
# Inconclusive results are not listed. Where a call stands in place of a potency, no number is given. Values without a mark were called inactive. Calls of active or inactive are those of the source. Unless noted, calls follow the shape of the dose curve; as a rule, active = well fitted curve in the direction sought with a large enough effect in the repeat runs; inconclusive = weak or mixed curves; inactive = no such curve, though single readings can be large; an effect the other way counts as inactive or inconclusive. Non-standard residues stand in square brackets, D forms with d. Residues, ends and D or L forms follow the SMILES beside them. pGlu = O=C1CC[C@@H](C(=O)O)N1
# Experiments:
# [1] = qHTS assay to identify aromatase inhibitors - cell viability counter screen (AID 743084);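 also: cells stimulated with testosterone during compound exposure; nearly all actives have a fitted effect of over 55% in size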; also: potency is read from the fitted curve at half-maximal effect
# [2] = qHTS assay to identify small molecule that activate the aryl hydrocarbon receptor (AhR) signaling pathway - cell viability counter screen (AID 743086); also: nearly all actives have a fitted effect of over 45% in size; also: potency is read from the fitted curve at half-maximal effect
# Summary of the method: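 HepG2-AhR-luc (HG2L7.5c1) cells, 4000/well, were preincubated 5 h at 37C, exposed to compound in qHTS format for 24 hr at 37C, then given CellTiter-Fluor for 30 min; viability was read as fluorescence in the reporter wells.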
# [3] = biological target: Peroxisome proliferator-activated receptor gamma (Homo sapiens) (UniProt P37231); experiment: qHTS assay to identify small molecule agonists of the peroxisome proliferator-activated receptor gamma (PPARg) signaling pathway (AID 743094; active = well fitted activation curve with a large enough effect in the signal ratio in the repeat runs, not every such curve was filed as active; the % refers to the signal ratio; also: potency is read from the fitted curve at half-maximal effect)
# Chain of Peroxisome proliferator-activated receptor gamma (Homo sapiens) (P37231 whole entry, looked up): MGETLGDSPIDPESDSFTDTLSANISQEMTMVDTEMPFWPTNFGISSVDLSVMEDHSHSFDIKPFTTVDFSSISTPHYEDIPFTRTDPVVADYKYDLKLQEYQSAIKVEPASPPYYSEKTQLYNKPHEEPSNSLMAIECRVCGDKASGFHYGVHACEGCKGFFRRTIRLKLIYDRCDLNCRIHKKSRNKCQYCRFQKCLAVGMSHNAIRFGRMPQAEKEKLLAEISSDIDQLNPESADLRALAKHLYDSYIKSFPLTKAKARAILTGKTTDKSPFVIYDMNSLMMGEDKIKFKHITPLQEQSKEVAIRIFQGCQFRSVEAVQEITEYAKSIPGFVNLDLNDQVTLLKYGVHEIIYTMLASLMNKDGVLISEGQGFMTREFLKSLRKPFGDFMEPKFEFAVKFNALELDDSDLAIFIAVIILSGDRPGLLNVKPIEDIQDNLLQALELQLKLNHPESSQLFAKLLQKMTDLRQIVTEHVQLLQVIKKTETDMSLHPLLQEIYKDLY
# Summary of the method: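 Beta-lactamase FRET fluorescence was the read-out after a 1 h room-temperature substrate step, following 17 h compound treatment at 37C of HEK293H cells expressing a UAS-driven bla reporter responsive to PPARg.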
# [4] = qHTS assay to identify small molecule phospholipidosis (PLD) inducers (AID 1259344; active = well fitted curve in the direction sought with a large enough effect; an effect the other way counts as inactive or inconclusive)
# Summary of the method: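 HepG2 cells on collagen I, attached 4 h at 37 C, were co-treated with compound and LipidTOX Red dye for 24 h at 37 C, then fixed with paraformaldehyde plus Hoechst 33342 and imaged by high-content microscopy for phospholipid accumulation.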
# [5] = biological target: Nuclear receptor subfamily 1 group I member 2 (Rattus norvegicus) (UniProt Q9R1A7); experiment: Rat pregnane X receptor (rPXR) activation by small molecules, qHTS assay (AID 1346983); details: rPXR luciferase reporter cells, One-Glo luminescence, 24 h; max activation: stronger effect = higher value; also: nearly all actives have a fitted effect of over 20% in size; also: potency is read from the fitted curve at half-maximal effect
# Chain of Nuclear receptor subfamily 1 group I member 2 (Rattus norvegicus) (Q9R1A7 whole entry, looked up): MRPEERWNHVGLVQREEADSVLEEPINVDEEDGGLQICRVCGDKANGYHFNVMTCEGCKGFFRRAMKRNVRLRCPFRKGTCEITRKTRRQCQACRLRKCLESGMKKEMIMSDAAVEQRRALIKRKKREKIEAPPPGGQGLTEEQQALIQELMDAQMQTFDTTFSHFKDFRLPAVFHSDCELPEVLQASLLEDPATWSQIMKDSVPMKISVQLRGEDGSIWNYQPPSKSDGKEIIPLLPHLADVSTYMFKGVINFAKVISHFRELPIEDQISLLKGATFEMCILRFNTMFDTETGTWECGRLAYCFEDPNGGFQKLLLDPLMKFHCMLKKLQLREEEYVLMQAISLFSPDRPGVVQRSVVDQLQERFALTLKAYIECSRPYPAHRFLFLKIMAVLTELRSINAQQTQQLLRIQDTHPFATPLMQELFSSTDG
# Summary of the method: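 Cell-based rPXR luciferase reporter assay, 2,000 cells per well, rested 5hr at 37 C before compound addition in DMSO, then 24 hr at 37 C. One-Glo reagent was added and luminescence read after 30 min at room temperature.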
# [6] = biological target: Nuclear receptor subfamily 1 group I member 2 (Homo sapiens) (UniProt O75469); experiment: CYP3A4 induction through human pregnane X receptor (PXR) by small molecules, qHTS assay (AID 1346984); also: nearly all actives have a fitted effect of over 40% in size
# Summary of the method: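 Luminescence readout: luciferase signal after One-Glo (30 min, room temperature), following 3 h at 37C with 3uM final Luciferin-IPA P450 substrate. Cells were DPX-2 (HepG2, PXR/CYP3A4-luc co-transfected) dosed for 24 h.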
# [7] = biological target: Nuclear receptor subfamily 1 group I member 2 (Homo sapiens) (UniProt O75469); experiment: Human pregnane X receptor (PXR) activation by small molecules, qHTS assay (AID 1346985); also: nearly all actives have a fitted effect of over 40% in size; also: potency is read from the fitted curve at half-maximal effect
# Summary of the method: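 DPX-2 cells (HepG2 co-transfected with a PXR response element and a CYP3A4-promoter luciferase construct) were seeded at 2,000 per well, rested 5 hr at 37C, then exposed to DMSO-dissolved compounds for 24 hr. Activation was read as luciferase luminescence.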
# [8] = biological target: Aryl hydrocarbon receptor (Homo sapiens) (UniProt P35869); experiment: qHTS assay to identify small molecule that activate the aryl hydrocarbon receptor (AhR) signaling pathway (AID 743085); also: nearly all actives have a fitted effect of over 15% in size; also: potency is read from the fitted curve at half-maximal effect;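 as to activation: HG2L7.5c1 human HepG2 liver cells with stably integrated DRE-driven firefly reporter; series mostly up to about 70 µM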
# Chain of Aryl hydrocarbon receptor (Homo sapiens) (P35869 whole entry, looked up): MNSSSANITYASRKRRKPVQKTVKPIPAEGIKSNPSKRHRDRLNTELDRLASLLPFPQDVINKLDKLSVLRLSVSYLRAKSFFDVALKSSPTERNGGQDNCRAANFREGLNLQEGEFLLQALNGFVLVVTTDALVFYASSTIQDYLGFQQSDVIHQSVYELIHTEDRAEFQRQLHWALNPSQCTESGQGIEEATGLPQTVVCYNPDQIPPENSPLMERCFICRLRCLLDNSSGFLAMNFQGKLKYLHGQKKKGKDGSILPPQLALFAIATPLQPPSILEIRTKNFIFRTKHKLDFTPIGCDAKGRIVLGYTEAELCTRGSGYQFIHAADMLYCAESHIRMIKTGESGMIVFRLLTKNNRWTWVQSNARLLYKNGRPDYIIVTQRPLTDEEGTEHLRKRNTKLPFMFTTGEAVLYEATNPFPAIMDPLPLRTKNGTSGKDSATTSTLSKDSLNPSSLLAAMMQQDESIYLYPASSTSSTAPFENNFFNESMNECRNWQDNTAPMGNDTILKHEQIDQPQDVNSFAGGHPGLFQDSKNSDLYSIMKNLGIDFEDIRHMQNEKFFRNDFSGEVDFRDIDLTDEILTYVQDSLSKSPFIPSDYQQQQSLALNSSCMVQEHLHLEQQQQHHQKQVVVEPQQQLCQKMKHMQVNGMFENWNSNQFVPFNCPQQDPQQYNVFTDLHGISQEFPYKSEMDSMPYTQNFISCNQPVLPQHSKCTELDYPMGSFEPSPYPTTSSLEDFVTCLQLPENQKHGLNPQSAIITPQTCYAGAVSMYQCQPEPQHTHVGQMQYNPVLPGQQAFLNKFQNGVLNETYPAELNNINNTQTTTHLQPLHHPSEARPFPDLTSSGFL
# Summary of the method: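 Steps: seed HepG2-AhR-luc cells; allow 5 h at 37C; pin-transfer test compound or vehicle; incubate 24 h at 37C; add viability dye (30 min, 37C) and read fluorescence; add luciferase substrate (30 min, RT) and read luminescence.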
SMILES,Potency [1],Potency [2],Potency [3],Potency [4],max activation [5],Potency [6],Potency [7],Potency [8],Potency [5]
NC(N)=NCC1COc2ccccc2O1 (stereo not given),inactive,inactive,inactive,inactive,-4.35%,inactive,inactive,,
CC(=O)N[C@@H]1C(O[C@H]2O[C@H](C(=O)O)C(O)[C@H](O)[C@H]2O)[C@H](O)[C@@H](CO)O[C@H]1O[C@@H]1C(C(=O)O)O[C@@H](O[C@H]2[C@H](O)[C@@H](CO)OC(O)[C@@H]2NC(C)=O)[C@H](O)[C@H]1O (stereo not given in full),inactive,inactive,inactive,inactive,-1.09%,inactive,inactive,,
Cc1cc(C(=O)NNCc2ccccc2)no1,inactive,inactive,inactive,inactive,-1.39%,inactive,inactive,,
C#C[C@]1(O)CC[C@H]2[C@@H]3CCC4=C/C(=N/O)CC[C@@H]4[C@H]3CC[C@@]21CC,,inactive,,inactive,6.76%,inactive,4.47 µM (active),inactive,
C=C1CC[C@@H]2[C@](C)(CO)[C@H](O)CC[C@@]2(C)[C@@H]1C/C=C1/C(=O)OC[C@H]1O,,,,inactive,-5.66%,inactive,inactive,inactive,
CC[C@H](C)[C@H](NC(=O)[C@H](Cc1ccccc1)NC(=O)[C@H](C)NC(=O)[C@H](CC(=O)O)NC(=O)[C@H](CCCCN)NC(=O)[C@H](CO)NC(=O)[C@@H]1CCCN1C(=O)[C@@H]1CCC(=O)N1)C(=O)NCC(=O)N[C@@H](CC(C)C)C(=O)N[C@@H](CCSC)C(N)=O ([pGlu]PSKDAFIGLM-NH2),inactive,inactive,inactive,inactive,-3.14%,inactive,inactive,,
CC(C)(C)C(=O)OCOC(=O)[C@@H]1N2C(=O)[C@@H](N=CN3CCCCCC3)[C@H]2SC1(C)C,,inactive,inactive,inactive,-0.301%,inactive,inactive,inactive,
NC(=O)OC[C@@H]1[C@H](NC(=O)/C(=N\OCC(=O)O)c2csc(N)n2)C(=O)N1S(=O)(=O)O,,inactive,,inactive,-2.39%,inactive,inactive,,
CO[C@@H]1[C@@H](O[C@@H]2O[C@H](C)[C@@H](O[C@H]3C[C@@](C)(O)[C@@H](OC(=O)CC(C)C)[C@H](C)O3)[C@H](N(C)C)[C@H]2O)[C@@H](CC=O)C[C@@H](C)C(=O)/C=C/C2OC2C[C@@H](C)OC(=O)C[C@H]1OC(C)=O (stereo not given in full),,,,inactive,-11.7%,inactive,inactive,inactive,
Cc1cc2nc3c(=O)[nH]c(=O)nc-3n(C[C@H](O)[C@H](O)[C@H](O)COP(=O)(O)OP(=O)(O)OC[C@H]3O[C@@H](n4cnc5c(N)ncnc54)[C@H](O)[C@@H]3O)c2cc1C,,,,inactive,-0.0695%,inactive,inactive,inactive,
O=S(=O)(O)c1cc(O)c2c(N=Nc3ccc(Nc4ccccc4)c4c(S(=O)(=O)O)cccc34)cc(S(=O)(=O)O)cc2c1,16.8 µM (active),11.9 µM (active),inactive,inactive,-12%,inactive,inactive,,
O=C(OCc1ccccc1)c1cccnc1,inactive,inactive,inactive,inactive,6.76%,inactive,inactive,,
O=C(O)c1cc(O)c2c(c1)[O][Bi][O]2,inactive,inactive,inactive,inactive,-0.194%,inactive,inactive,,
C=C1C(=O)O[C@H]2[C@H]1CC/C(C)=C\CC[C@@]1(C)O[C@@H]21,18.8 µM (active),16.8 µM (active),,inactive,-19.8%,inactive,,inactive,
O=C1c2ccccc2C(=O)C1c1ccc(Cl)cc1,inactive,inactive,inactive,inactive,-2.83%,inactive,inactive,,
O=C(Cc1cccs1)N[C@@H]1C(=O)N2C(C(=O)[O-])=C(C[n+]3ccccc3)CS[C@H]12,inactive,,inactive,inactive,-1.81%,inactive,inactive,,
C[C@@H]1C[C@H]2[C@@H]3CCC4=CC(=O)C=C[C@]4(C)[C@@]3(F)[C@@H](O)C[C@]2(C)[C@@]1(O)C(=O)COC(=O)c1cccc(S(=O)(=O)O)c1,inactive,inactive,inactive,inactive,,inactive,inactive,,10 µM (active)
NC(Cc1ccccc1)C(=O)O (stereo not given),inactive,inactive,inactive,inactive,14.8%,inactive,inactive,,
Cn1c(O)c(N=NC(N)=S)c2ccccc21,,2.98 µM (active),21.3 µM (active),inactive,1.06%,inactive,14.1 µM (active),1.06 µM (active),
CNC(=O)[C@H](Cc1c[nH]c2ccccc12)NC(=O)[C@@H](CC(=O)NO)CC(C)C,,0.596 µM (active),,inactive,15%,inactive,inactive,,
CCCCCc1ccc(C)cc1O,inactive,inactive,inactive,inactive,4.82%,inactive,inactive,,
CC(C)(C)NCC(O)c1ccc(O)c(CO)n1 (stereo not given),,inactive,,inactive,-0.193%,inactive,inactive,,
CCCC(=O)O[C@]1(C(=O)COC(C)=O)CC[C@H]2[C@@H]3C[C@H](F)C4=CC(=O)C=C[C@]4(C)[C@@]3(F)[C@@H](O)C[C@@]21C,,inactive,,inactive,,inactive,inactive,inactive,2.51 µM (active)
